# Measurements published in PubChem BioAssay (NCATS).
# The other results are listed elsewhere or left out. Inconclusive results are not listed. Activity calls are given as the source filed them. Calls come from the whole dose curve.
# Biological target: Polyprotein P1234 (Chikungunya virus (strain S27-African prototype)) (UniProt Q8JUX6)
# Experiment: Selectivity profile for inhibitors of NSP2Pro chikungunya virus (CHIKV): Full length NSP2 enzyme counterscreen (CHIKV-NSP2) (AID 1964101); note: nearly all actives have a fitted effect of over 65% in size
# Conditions: Full-length CHIKV NSP2 protease enzymatic counterscreen; series mostly up to 50.7 µM
# Text: PI: Natalia J. Martinez Ph.D.
# National Center for Advancing Translational Sciences (NCATS),
# National Institute of Health (NIH), Rockville, Maryland
# Chikungunya virus (CHIKV) is a mosquito-borne RNA virus that has emerged as one of the most important global arboviral threats in the last decade. Although the first CHIKV vaccine has recently been FDA approved for use in healthy adults at increased risk, to date, there are no available antiviral drugs for CHIKV infection. CHIKV nsP2 protease plays a crucial role in the processing of the viral polypeptide precursor to release enzymes required for viral replication, thus making it a promising drug target for antiviral discovery. Here, we established a high-throughput pipeline to identify small molecule inhibitors of nsP2 proteolytic activity. The pipeline is composed of a suite of 1,536-well in vitro assays to support quantitative high-throughput (qHTS) screening campaigns. Specifically, we developed a fluorescence resonance energy transfer (FRET)-based assay using a fluorogenic peptide substrate encompassing an endogenous cleavage site and purified recombinant protease domain (nsP2pro). Using this assay, we interrogated ~37,000 small molecules, including those in drug repurposing libraries as well as chemically diverse and medicinal chemistry-friendly compounds. Hits were selected for follow-up validation against full-length nsP2 and an additional peptide. FRET-based 1,536-well assays for papain, hepatitis C virus NS3-4A, and human furin proteases were implemented to characterize compound selectivity. […] Novel compounds were identified to be potential nsP2 inhibitors and molecular docking analyses were performed to explain the binding mode of selected hits. In vitro antiviral activity was evaluated for a subset of compounds using a high-throughput CHIKV infection assay. To our knowledge, the pipeline presented here is unprecedented for CHIKV antiviral discovery research.
# PROTOCOL TABLE (as described by Inglese J, Shamu CE and Guy RK. 2007)
# SEQUENCE No. (e.g., 1, 2, 3, etc.); […] (e.g., Cells, Incubation, Reagent, etc.); VALUE; DESCRIPTION.
# 1; Control / Compound; 20 nL; Echo 655 acoustic dispenser, Greiner 1536-well solid bottom black plate.
# 2; Enzyme; 4 uL; BioRAPTR FRD liquid dispenser (Beckman Coulter).
# 3; Incubation; 15 min; room temperature.
# 4; Reagent; 4 uL; 2.5 uM Peptide 2 substrate.
# 5; Incubation; 1 hr; room temperature.
# 6; Detection; Fluorescence; WiewLux microplate reader (PerkinElmer), 525 nm excitation, 598/25 nm emission.
# NOTES (numbers refer to sequence numbers above).
# 1. Briefly, 20 nL DMSO, positive control ZnAc (20nM final concentration), and test compounds were transferred into a 1,536-well solid bottom black plate (789176-F, Greiner One) via Echo 655 acoustic dispenser (Beckman Coulter). For primary screens, compounds were tested at 7 concentrations, 1:3 dilution points ranging from 25 uM to 34 nM. Follow-up confirmatory screens were carried out at 11 concentrations, 1:3 dilution points from 25 uM to 0.42 nM.
# 2. Four uL NSP2 full length enzyme mix (150 nM final concentration) in 10 mM Tris-HCl pH 8.0 with 0.01% Tween 20 assay buffer was dispensed into the plate using a BioRAPTR FRD liquid dispenser (Beckman Coulter).
# 3. The plate was incubated at room temperature (protected from light) for 15 min
# 4. Four microliter of peptide 2 substrate (2.5 uM final concentration) in assay buffer was added to the plate.
# 5. After 1 hour, plates were immediately read on a ViewLux high-throughput CCD imager (Exposure = 10 sec, Gain = High, Speed = Slow, Binning = 2X). The above assay was also incorporated in the NCATS HTS facility41, which allowed for robotic liquid and compound dispensing, microplate handling, and fluorescence reading.
# Inglese J, Shamu CE and Guy RK, Reporting data from high throughput screening of small molecule libraries, Nature Chemical Biology, 2007, 3(8): 438-441. doi.org/10.1038/nchembio0807-438.
# Potency is the fitted concentration of half-maximal effect.
# Sequence of Polyprotein P1234 (Chikungunya virus (strain S27-African prototype)) (Q8JUX6 whole entry, looked up): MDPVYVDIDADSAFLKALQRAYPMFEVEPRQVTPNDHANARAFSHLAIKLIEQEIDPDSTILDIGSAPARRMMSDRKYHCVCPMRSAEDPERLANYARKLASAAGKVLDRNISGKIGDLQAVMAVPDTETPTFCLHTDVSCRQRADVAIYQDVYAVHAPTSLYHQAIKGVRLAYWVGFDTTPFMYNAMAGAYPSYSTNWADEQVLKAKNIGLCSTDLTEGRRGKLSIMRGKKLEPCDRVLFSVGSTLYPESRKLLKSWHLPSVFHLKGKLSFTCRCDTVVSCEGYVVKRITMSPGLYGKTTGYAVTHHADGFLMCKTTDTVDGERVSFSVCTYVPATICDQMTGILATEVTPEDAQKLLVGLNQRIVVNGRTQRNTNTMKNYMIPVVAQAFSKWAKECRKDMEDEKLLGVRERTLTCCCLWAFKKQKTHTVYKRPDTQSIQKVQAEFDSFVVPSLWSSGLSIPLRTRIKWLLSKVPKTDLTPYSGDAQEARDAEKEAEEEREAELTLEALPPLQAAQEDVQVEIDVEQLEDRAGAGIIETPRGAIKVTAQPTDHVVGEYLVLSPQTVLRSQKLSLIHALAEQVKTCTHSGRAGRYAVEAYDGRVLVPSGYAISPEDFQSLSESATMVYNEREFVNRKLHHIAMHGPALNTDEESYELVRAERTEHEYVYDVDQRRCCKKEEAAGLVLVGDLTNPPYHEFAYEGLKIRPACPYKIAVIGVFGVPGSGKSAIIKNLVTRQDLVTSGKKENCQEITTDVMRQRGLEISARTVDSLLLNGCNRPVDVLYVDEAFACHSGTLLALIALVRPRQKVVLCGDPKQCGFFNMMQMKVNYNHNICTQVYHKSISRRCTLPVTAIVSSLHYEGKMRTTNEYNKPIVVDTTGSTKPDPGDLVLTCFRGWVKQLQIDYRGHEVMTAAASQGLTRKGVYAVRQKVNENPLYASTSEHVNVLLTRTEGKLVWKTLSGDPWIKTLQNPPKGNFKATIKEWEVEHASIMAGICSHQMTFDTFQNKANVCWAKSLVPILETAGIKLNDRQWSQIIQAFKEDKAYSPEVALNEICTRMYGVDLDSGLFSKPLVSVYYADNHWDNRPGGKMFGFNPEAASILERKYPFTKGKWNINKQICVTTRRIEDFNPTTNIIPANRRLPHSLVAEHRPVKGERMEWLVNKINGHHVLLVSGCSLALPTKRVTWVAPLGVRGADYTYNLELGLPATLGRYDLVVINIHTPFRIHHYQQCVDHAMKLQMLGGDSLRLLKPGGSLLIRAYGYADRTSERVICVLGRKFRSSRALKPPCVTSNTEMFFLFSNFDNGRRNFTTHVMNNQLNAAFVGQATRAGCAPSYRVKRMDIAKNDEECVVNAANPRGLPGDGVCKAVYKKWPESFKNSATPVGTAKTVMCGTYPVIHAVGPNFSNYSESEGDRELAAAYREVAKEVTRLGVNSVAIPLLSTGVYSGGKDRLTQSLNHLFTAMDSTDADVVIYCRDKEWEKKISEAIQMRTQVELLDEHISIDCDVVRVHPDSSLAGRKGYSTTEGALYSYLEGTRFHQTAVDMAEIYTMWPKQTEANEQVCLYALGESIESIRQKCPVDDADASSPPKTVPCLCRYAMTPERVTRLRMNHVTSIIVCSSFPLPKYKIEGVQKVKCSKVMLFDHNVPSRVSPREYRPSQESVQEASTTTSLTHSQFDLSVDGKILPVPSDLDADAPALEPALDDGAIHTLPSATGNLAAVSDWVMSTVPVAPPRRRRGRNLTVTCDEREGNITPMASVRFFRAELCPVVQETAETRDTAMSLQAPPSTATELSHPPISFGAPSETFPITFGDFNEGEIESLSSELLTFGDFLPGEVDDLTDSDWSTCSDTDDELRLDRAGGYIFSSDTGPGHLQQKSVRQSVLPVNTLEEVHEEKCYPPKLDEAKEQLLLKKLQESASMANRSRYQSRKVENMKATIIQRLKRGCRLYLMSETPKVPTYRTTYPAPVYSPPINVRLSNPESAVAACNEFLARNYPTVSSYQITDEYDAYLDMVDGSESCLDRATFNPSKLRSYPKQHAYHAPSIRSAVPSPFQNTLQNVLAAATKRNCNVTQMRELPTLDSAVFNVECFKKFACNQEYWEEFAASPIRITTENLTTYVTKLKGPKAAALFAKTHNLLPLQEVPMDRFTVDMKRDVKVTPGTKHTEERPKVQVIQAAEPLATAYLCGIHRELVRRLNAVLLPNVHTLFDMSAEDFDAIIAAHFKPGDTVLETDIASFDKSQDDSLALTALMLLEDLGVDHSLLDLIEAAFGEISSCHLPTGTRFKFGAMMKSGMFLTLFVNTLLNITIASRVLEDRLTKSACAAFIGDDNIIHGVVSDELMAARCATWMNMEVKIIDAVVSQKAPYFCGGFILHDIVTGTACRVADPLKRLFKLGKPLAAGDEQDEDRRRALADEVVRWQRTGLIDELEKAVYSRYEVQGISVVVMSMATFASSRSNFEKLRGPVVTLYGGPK
row,Compound,Potency
1,N#CSc1cc(SC#N)c(N)nc1N,1.03 µM (active)
2,C=CC(=O)c1ccc2ccccc2c1,11.6 µM (active)
3,CO[C@]1(NC(=O)CSC(F)F)C(=O)N2C(C(=O)O)=C(CSc3nnnn3CCO)CO[C@H]21,inactive
4,Oc1ccc(OC2CCCCO2)cc1 (centres undefined),inactive
5,COC([CH2][Hg])CNC(=O)c1ccccc1OCC(=O)O (centres undefined),18.3 µM (active)
6,Cn1nnnc1Sc1ncnc2n[nH]c(-c3cccc(S(C)(=O)=O)c3)c12,15.8 µM (active)
7,CCOc1ccc(N(Cc2ccccc2)C(=O)c2nc(S(C)(=O)=O)ncc2Cl)cc1,14.6 µM (active)
8,CCC(C)C(=O)OC1C(C)C2(O)C(C=C(CO)CC3(O)C(=O)C(C)=CC32)C2C(C)(C)C12OC(=O)C(C)C (centres undefined),inactive
9,C[C@@H]1C[C@@H](O)[C@@]23CO[C@]2(CO)C[C@@H](O)CC3[C@@]12CC(c1ccoc1)OC2=O (some centres undefined),inactive
